In PubChem BioAssay (NCATS):
Results filed as inconclusive are left out. The source made the active and inactive calls. Unless noted, calls follow the shape of the dose curve; as a rule, active = well fitted curve in the direction sought with a large enough effect; inconclusive = small, poorly fitted or top-dose-only effect, or another doubt; inactive = no such curve, though single readings can be large; an effect the other way counts as inactive or inconclusive.

Experiments:
[1] = Nrf2 qHTS screen for inhibitors: Validation (AID 493153; active = well fitted inhibition curve with a large enough effect in the main read-out, with a control signal flat, not every such curve was filed as active; also: potency is read from the fitted curve at half-maximal effect); settings: Potency: luciferase luminescence; viability change: measured here: cytotoxicity max response
How it was run: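 A549 cells carrying ARE-firefly luciferase reporter, 5000 cells/well in 5% FBS OPTI-MEM, treated with compound over a concentration series for 18-24 h at 37 C. Luciferase luminescence gave Nrf2 activity; CellTiter-Fluor fluorescence gave viability.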

[2] = biological target: Galactokinase (Homo sapiens) (UniProt P51570); assay: qHTS Validation Assay for Inhibitors of Human Galactokinase (GALK) (AID 493189)
Sequence of Galactokinase (Homo sapiens) (P51570 whole entry, looked up): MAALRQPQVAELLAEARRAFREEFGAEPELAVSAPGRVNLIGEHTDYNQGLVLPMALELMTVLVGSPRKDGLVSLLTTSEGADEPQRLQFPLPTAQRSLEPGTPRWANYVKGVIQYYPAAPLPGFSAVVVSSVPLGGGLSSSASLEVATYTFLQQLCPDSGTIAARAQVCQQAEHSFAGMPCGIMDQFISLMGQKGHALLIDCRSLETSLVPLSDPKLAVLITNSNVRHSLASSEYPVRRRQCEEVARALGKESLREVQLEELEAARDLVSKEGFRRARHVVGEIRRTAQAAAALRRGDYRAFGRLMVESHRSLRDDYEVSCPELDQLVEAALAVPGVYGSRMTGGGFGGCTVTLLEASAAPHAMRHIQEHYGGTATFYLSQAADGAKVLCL
How it was run: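 5 nM GALK / 100 uM galactose / 35 uM ATP, 20 mM HEPES pH8.0, 5 mM MgCl2, 60 mM NaCl, 1 mM DTT, 0.01% BSA (final). RT 1 h; Kinase-Glo Plus luminescence.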

[3] = Validation screen for small molecules that induce DNA re-replication in SW480 colon adenocarcinoma cells (AID 504364)
How it was run: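 SW480 cells (250/well) exposed 48 h at 37 C, 5% CO2, then Hoechst-stained 40 min. Nuclear DNA content imaged by fluorescence scanning (405 nm excitation, 500-530 nm emission); re-replication scored as increased nuclei with elevated intensity.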

[4] = biological target: Peptidyl-prolyl cis-trans isomerase NIMA-interacting 1 (Homo sapiens) (UniProt Q13526); assay: qHTS Validation Assay to Find Inhibitors of Pin1 (AID 504536; active = well fitted inhibition curve with a large enough effect in the polarisation, with a control signal flat, not every such curve was filed as active; the % refers to the polarisation; also: potency is read from the fitted curve at half-maximal effect)
Sequence of Peptidyl-prolyl cis-trans isomerase NIMA-interacting 1 (Homo sapiens) (Q13526 whole entry, looked up): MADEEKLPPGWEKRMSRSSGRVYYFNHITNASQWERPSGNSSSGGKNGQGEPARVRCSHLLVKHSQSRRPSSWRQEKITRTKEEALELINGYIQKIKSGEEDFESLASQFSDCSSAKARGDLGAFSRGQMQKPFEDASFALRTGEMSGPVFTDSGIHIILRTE
How it was run: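 Fluorescence polarization competition: compounds (titration) displace HiFluor-488-labeled Pin1-1b peptide from Pin1 (0.3 uM final) in pH 7.5 HEPES buffer with DTT, 10 min at room temperature; %Activity normalized to no-enzyme wells, curves fitted.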

[5] = biological target: Phosphoglycerate kinase, glycosomal (Trypanosoma brucei brucei) (UniProt P07378); assay: qHTS Validation Assay to Find Inhibitors of Phosphoglycerate Kinase (AID 504547)
Sequence of Phosphoglycerate kinase, glycosomal (Trypanosoma brucei brucei) (P07378 whole entry, looked up): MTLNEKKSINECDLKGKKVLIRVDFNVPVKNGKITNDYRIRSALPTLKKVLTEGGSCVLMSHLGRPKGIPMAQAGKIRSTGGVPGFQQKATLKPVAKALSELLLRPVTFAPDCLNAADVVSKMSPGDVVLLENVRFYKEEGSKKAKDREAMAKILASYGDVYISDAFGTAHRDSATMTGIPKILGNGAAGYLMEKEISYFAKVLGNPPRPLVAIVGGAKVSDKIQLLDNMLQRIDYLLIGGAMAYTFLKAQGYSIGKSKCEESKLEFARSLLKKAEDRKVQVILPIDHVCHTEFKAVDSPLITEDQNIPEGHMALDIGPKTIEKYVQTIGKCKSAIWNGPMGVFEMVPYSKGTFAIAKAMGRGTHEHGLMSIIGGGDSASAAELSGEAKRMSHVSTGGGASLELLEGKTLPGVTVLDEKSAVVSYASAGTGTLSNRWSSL
How it was run: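 Substrate/PGK mix plus compound; reaction started with GAPDH (100nM final) to form 1,3-BPG; 60 min RT; Kinase-Glo Plus 10 min; luminescence. TEA 100mM pH 7.6, MgCl2 5mM, Tween-20 0.01%.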

[6] = biological target: phosphoglycerate mutase (Leishmania major) (UniProt Q4Q090); assay: qHTS Validation Assay to Find Inhibitors of Phosphoglycerate Mutase (AID 504548); settings: Potency: inhibition qHTS; also: series mostly up to about 58 µM
Sequence of phosphoglycerate mutase (Leishmania major) (Q4Q090 1-553): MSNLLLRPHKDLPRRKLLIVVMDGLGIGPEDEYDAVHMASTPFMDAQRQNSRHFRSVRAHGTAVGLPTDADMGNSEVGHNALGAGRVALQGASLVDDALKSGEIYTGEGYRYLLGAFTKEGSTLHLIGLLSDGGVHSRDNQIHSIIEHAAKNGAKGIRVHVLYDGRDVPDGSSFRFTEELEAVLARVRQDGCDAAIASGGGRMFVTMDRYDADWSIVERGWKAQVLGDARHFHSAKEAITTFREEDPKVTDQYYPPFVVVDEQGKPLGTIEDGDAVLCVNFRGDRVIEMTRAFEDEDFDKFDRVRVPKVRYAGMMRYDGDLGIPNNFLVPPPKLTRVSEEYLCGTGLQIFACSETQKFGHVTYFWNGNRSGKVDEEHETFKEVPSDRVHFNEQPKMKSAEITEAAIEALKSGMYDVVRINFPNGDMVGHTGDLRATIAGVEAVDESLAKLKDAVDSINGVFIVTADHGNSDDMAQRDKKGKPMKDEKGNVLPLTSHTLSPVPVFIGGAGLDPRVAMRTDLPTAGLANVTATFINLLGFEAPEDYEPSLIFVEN
How it was run: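 Lm PGAM at 1.25 nM final with substrate in 100 mM TEA pH 7.6, 5 mM MgCl2, 0.01% Tween-20; 45 min at room temperature. Kinase-GloPlus added, 10 min, end-point luminescence read.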

[7] = biological target: Ubiquitin carboxyl-terminal hydrolase 1 (Homo sapiens) (UniProt O94782); assay: Inhibitors of USP1/UAF1: Pilot qHTS (AID 504865); also: nearly all actives have a fitted effect of over 35% in size; also: potency is read from the fitted curve at half-maximal effect
Sequence of Ubiquitin carboxyl-terminal hydrolase 1 (Homo sapiens) (O94782 whole entry, looked up): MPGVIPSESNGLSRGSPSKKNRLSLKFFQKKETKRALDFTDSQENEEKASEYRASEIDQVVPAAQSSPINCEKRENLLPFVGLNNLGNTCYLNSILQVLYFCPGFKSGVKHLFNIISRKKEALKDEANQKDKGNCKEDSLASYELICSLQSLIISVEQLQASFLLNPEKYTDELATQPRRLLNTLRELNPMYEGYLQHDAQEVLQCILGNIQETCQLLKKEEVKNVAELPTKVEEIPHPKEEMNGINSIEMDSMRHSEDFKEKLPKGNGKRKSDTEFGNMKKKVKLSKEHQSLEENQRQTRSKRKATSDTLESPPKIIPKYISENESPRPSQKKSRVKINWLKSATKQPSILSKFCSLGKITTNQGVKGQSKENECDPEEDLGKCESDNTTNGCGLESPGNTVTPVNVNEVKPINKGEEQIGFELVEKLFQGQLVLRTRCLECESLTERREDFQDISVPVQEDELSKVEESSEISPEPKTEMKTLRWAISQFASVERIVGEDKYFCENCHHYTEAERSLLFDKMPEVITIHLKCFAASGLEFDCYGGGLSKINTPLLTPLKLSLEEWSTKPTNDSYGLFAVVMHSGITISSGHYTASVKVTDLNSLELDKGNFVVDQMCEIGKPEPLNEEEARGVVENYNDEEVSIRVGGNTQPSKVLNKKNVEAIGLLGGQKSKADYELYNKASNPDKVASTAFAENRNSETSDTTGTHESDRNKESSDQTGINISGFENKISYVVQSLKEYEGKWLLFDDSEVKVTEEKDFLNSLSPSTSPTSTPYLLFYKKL
How it was run: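 In 50mM HEPES pH 7.8 containing 0.5mM EDTA, 1mM TCEP, 0.1 mg/ml BSA and 0.01% Tween-20, 1nM USP1/UAF1 is exposed to compound for 15 min, then Ub-Rho (150nM final) is added and fluorescence is read over time.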

[8] = qHTS for Inhibitors of ATXN expression: Validation of Cytotoxic Assay (AID 588349)
How it was run: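 HEK293 cells treated with titrated compound for 72 hr at 37 degrees C; viability read as intracellular ATP by CellTiter Glo luminescence.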

[9] = qHTS for Inhibitors of ATXN expression: Validation (AID 588378); also: series mostly up to about 57 µM; nearly all actives have a fitted effect of over 75% in size
How it was run: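 Compounds were pinned onto attached HEK293 cells carrying an ATXN2-firefly luciferase construct and incubated 24 hrs at 37 degrees C. Each well then received a fluorescent viability reagent followed by luciferase substrate for end-point luminescence.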

[10] = qHTS for Inhibitors of Cell Surface uPA Generation: Validation Assay (AID 493164)
How it was run: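 RAW 264.7 cells (4000/well) were plated overnight, then exposed for 18 h at 37 C, 5% CO2 to compounds in a 7-point 1:5 titration (2.45 nM–38.3 uM final). Intracellular ATP was read by ATP-Lite luminescence.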

O=C(c1ccc2c(c1)OCCO2)N1CCCCC1
inactive: Potency [1] | Potency [2] | Potency [3] | Potency [4] | Potency [5] | Potency [6] | Potency [7] | Potency [8] | Potency [9]
1.66%: viability change [1]

c1ccc(CN2CCC3(CCCc4ccccc43)CC2)cc1
inactive: Potency [1] | Potency [2] | Potency [3] | Potency [5] | Potency [6] | Potency [7]
-10.2%: viability change [1]

Cn1ccnc1
2.46%: viability change [1]
inactive: Potency [1] | Potency [3] | Potency [4] | Potency [5] | Potency [6] | Potency [7] | Potency [8] | Potency [9]

CC(C)(C)c1ccc(/C=C/C(=O)Nc2ccc3c(c2)OCCO3)cc1
active: Potency [1] 10.3 µM
-12.9%: viability change [1]
inactive: Potency [4] | Potency [5] | Potency [6]

CC(=O)O[C@H]1Cc2ccccc2N(C(N)=O)c2ccccc21
-3.02%: viability change [1]
inactive: Potency [1] | outcome [10] | Potency [5] | Potency [6] | Potency [7] | Potency [8] | Potency [9]

CC(C)NC[C@H](O)COc1ccc(CC(N)=O)cc1
inactive: Potency [1] | Potency [3] | Potency [4] | Potency [5] | Potency [6] | Potency [7] | Potency [8] | Potency [9]
-0.176%: viability change [1]

O=C1Cc2c([nH]c3ccc(Br)cc23)-c2ccccc2N1
3.96%: viability change [1]
inactive: Potency [1] | Potency [2] | Potency [5] | Potency [6] | Potency [7]

OC[C@H]1O[C@H](n2cnc3c(N[C@H]4CCC[C@@H]4O)ncnc32)[C@H](O)[C@@H]1O
inactive: Potency [1] | outcome [10] | Potency [4] | Potency [6] | Potency [7] | Potency [8] | Potency [9]
2.15%: viability change [1]

N[C@H](C(=O)O)[C@H](Cc1ccccc1)C(=O)O
-3.91%: viability change [1]
inactive: Potency [1] | outcome [10] | Potency [4] | Potency [6] | Potency [7] | Potency [8] | Potency [9]

CCCCCCCCCCCCCCSCC(=O)O
active: Potency [4] 23.9 µM | Potency [7] 25.1 µM
inactive: Potency [1] | Potency [2] | Potency [3] | Potency [5] | Potency [6] | Potency [8] | Potency [9]
0.626%: viability change [1]

O=C(O)/C=C/c1cnc[nH]1
inactive: Potency [1] | Potency [3] | Potency [5] | Potency [6] | Potency [7] | Potency [8] | Potency [9]
-12.4%: viability change [1]

OC[C@H]1O[C@@H](n2cnc3cncnc32)[C@H](O)[C@@H]1O
inactive: Potency [1] | Potency [2] | Potency [3] | Potency [4] | Potency [6] | Potency [7] | Potency [8] | Potency [9]
10.1%: viability change [1]

O=C(O)c1cc(=O)cc(C(=O)O)[nH]1
inactive: Potency [1] | Potency [2] | Potency [3] | Potency [4] | Potency [5] | Potency [6] | Potency [7] | Potency [9]
-5.74%: viability change [1]
